# Reference: PubChem BioAssay
# Active and inactive are the calls of the source.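 How the source made its calls, unless noted: active means inhibition at or above 50% at 10 µM; inactive means inhibition below 50%.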
# Legend:
# [1] = inhibitors of TNFa-induced NFkB p65 translocation, primary screen, imaging, HUVEC, MLSMR starter and 10KST1 sets (AID 438;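 active means inhibition above 20% together with a positive visual image hit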;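 further: compound added about 3h40 before a 20 min TNFalpha stimulation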;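 on inhibition: signal is the nuclear over cytoplasmic p65 intensity ratio per well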); conditions: HUVEC TNFa-induced p65 nuclear translocation; cell count: measured here: nuclei count (cytotoxicity indicator), at 2.08 µM; inhibition: at 2 µM, stronger effect = higher value, 0% TNFa-plus-vehicle, 100% no-TNFa wells
# [2] = reduction of polyQ htt aggregates in cells – imaging, exon1htt(103Q)mCFP cells, high-content imaging, primary screen (AID 483;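 active means visual image review flags a hit and inhibition of aggregation exceeds 20%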;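 further: compound exposure lasted 3 days before fixation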;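 on nuclei count: percent of the per-plate median nuclei count of sample wells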); conditions: exon1htt(103Q)mCFP cell line, aggregate imaging, at 2 µM; inhibition of aggregation: stronger effect = higher value; nuclei count: measured here: cell count, toxicity
# [3] = endothelial E-selectin expression blockers – imaging, HUVEC, immunofluorescence, MLSMR starter and 10KST1 sets, primary screen (AID 487;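 active means visually confirmed hit in the image check and inhibition above 20%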;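 on inhibition: signal is fraction of cell area covered by stained E-selectin grains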;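 on nuclei count: 100% = median nuclei count of all wells on the same plate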); conditions: HUVEC TNFalpha-induced E-selectin immunofluorescence imaging, at 2 µM; inhibition: stronger effect = higher value; nuclei count: measured here: cell number, toxicity
# [4] = target: Voltage-gated potassium channel subunit beta-2 (Rattus norvegicus) (UniProt P62483); test: inhibitors of rat Kvbeta2 reductase activity – biochemical, NADPH fluorescence, primary screen (AID 622;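 active means fluorescence slope higher than the sample average by over 3 SD, cut at about -0.22 in these data, passing the limit was not always enough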;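 further: slope of raw intensity against log time taken from 70 to 1610 s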); conditions: recombinant KvBeta, 4-cyanobenzaldehyde reduction, at 10 µM, stronger effect = higher value
# [5] = target: Voltage-gated potassium channel subunit beta-2 (Rattus norvegicus) (UniProt P62483); test: enhancers of rat Kvbeta2 NADPH turnover – biochemical, NADPH fluorescence, primary screen (AID 623;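 active means NADPH fluorescence slope more negative than the mean of all samples by about 3 SD, 99.7% confidence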;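 further: fluorescence intensity change per second fitted from 20 to 320 s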); conditions: Recombinant KvBeta, NADPH fluorescence decrease slope, 10 min; at 10 µM; stronger effect = lower value
# [6] = target: Alpha-2C adrenergic receptor (Homo sapiens) (UniProt P18825); test: compounds altering alpha2C-coupled GIRK flux – cell-based, HEK293 alpha2C/GIRK1/2, thallium flux, primary screen (AID 624;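 active means fluorescence slope after compound addition differing from the mean of all screened samples at 99.7% confidence, in either direction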;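 further: slope of fluorescence ratio to pre-addition baseline per second over 15 to 24 s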); conditions: thallium flux BTC fluorescence, at 10 µM, actives lie on both sides
# [7] = blockers of RIG-like receptor reporter activation – cell-based, Sendai virus stimulus, luciferase, 10K MLSCN set, TLR/RLR signaling modifier project, primary screen (AID 602276); conditions: HEK293 RL24 IRF3 luciferase reporter, at 10 µM, stronger effect = higher value;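 further: firefly luciferase from ISG56 promoter only with Renilla not read in this screen; 0% = Sendai virus plus DMSO and 100% = medium plus DMSO without virus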
# [8] = TLR3 IRF3 reporter activation blockers – cell-based, poly I:C stimulus, luciferase, 10K MLSCN set, primary screen (AID 602277;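 active means inhibition of the reporter signal at or above 50%; inactive means inhibition below 50%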); conditions: HEK293-TLR3 RL24 IRF3 luciferase reporter, at 10 µM, stronger effect = higher value
# Chain of Voltage-gated potassium channel subunit beta-2 (Rattus norvegicus) (P62483 whole entry, looked up): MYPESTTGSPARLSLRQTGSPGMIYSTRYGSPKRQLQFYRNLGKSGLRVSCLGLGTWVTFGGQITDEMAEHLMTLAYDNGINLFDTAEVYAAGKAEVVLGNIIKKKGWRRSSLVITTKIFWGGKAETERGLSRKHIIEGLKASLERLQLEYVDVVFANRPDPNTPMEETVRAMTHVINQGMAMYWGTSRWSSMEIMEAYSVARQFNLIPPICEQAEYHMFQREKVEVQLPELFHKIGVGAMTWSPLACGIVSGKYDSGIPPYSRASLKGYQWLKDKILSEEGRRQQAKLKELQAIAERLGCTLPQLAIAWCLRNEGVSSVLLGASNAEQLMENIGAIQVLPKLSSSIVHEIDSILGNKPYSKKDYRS
# Chain of Alpha-2C adrenergic receptor (Homo sapiens) (P18825 whole entry, looked up): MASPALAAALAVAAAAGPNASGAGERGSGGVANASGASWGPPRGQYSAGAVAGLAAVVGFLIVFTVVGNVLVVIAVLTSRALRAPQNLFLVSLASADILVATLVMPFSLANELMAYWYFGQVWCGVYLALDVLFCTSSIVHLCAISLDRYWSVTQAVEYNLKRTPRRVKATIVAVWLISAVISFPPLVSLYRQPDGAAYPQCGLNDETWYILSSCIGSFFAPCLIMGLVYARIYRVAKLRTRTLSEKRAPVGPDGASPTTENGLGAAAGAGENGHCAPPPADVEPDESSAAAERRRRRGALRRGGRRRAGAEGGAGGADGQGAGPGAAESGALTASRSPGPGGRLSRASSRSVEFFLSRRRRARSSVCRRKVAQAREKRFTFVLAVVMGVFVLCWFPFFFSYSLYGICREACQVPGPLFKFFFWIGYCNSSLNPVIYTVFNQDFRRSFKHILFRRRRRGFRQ
SMILES,cell count [1],inhibition [1],inhibition of aggregation [2],nuclei count [2],inhibition [3],nuclei count [3],fluorescence slope [4],NADPH fluorescence slope [5],slope [6],inhibition [7],inhibition [8]
N#Cc1nc(-c2ccccc2Cl)oc1N1CCOCC1,332,5% (inactive),10.4% (inactive),96.7%,-53.5% (inactive),116%,-0.356 (inactive),3.4e-06 (inactive),0.00468 (inactive),5.17% (inactive),-5.75% (inactive)
O=C(O)CCc1ccc(-c2cccs2)o1,314,-7.8% (inactive),-10.2% (inactive),103%,-23.1% (inactive),118%,-0.366 (inactive),-0.00014 (inactive),0.00568 (inactive),16.2% (inactive),27% (inactive)
COC(=O)CC(C(=O)Nc1cc(C(=O)OC)cc(C(=O)OC)c1)N1CCN(C)CC1 (centres undefined),661,-7.5% (inactive),-3.2% (inactive),99.8%,-105% (inactive),107%,-0.547 (inactive),-4.3e-05 (inactive),0.00646 (inactive),-2.88% (inactive),9.86% (inactive)
O=C(Nc1nnc(-c2ccc(Cl)cc2)o1)C1CCCCC1,673,1.8% (inactive),18.6% (inactive),96.8%,-21.5% (inactive),115%,-0.443 (inactive),-6.8e-05 (inactive),0.00624 (inactive),6.6% (inactive),3.98% (inactive)
CN(C)S(=O)(=O)c1ccc(/C(O)=C2/C(=O)C(=O)N(CCN3CCCCC3)C2c2cccnc2)cc1 (centres undefined),391,5.5% (inactive),5.7% (inactive),88.2%,-68.5% (inactive),113%,-0.396 (inactive),2e-05 (inactive),0.00576 (inactive),-17.9% (inactive),-24% (inactive)
Cc1cn2c(-c3ccc(Cl)cc3)nnc2s1,752,-1.6% (inactive),17.6% (inactive),98%,-81% (inactive),109%,-0.563 (inactive),-4.1e-05 (inactive),0.00702 (inactive),6.2% (inactive),12.3% (inactive)
COc1ccc(Cc2nnc(NC(=O)Cc3cccs3)s2)cc1,674,-27.6% (inactive),8.6% (inactive),105%,14.9% (inactive),101%,-0.568 (inactive),2.7e-05 (inactive),0.0056 (inactive),-11% (inactive),100% (active)
CCOc1ccc(OCc2cccc(C(=O)N3CCOCC3)c2)cc1,383,3.1% (inactive),-7.6% (inactive),101%,-148% (inactive),117%,-0.407 (inactive),-6.4e-05 (inactive),0.00492 (inactive),-39.6% (inactive),-97.2% (inactive)
CCn1c(C)cc(=S)c2ccccc21,587,-5.3% (inactive),-16.1% (inactive),105%,-56.4% (inactive),90.4%,-0.611 (inactive),-2.2e-05 (inactive),0.00608 (inactive),1.4% (inactive),12.6% (inactive)
Cc1ccc(-n2c(=O)c(C#N)cc3c(=O)n4ccccc4nc32)cc1,338,3.6% (inactive),-21.9% (inactive),99.9%,-31% (inactive),102%,-0.232 (inactive),9.6e-06 (inactive),0.00607 (inactive),5.28% (inactive),26.9% (inactive)
Cc1cccc(-n2ncc3c(NCc4cccnc4)ncnc32)c1,670,-21.7% (inactive),9.2% (inactive),101%,-18.5% (inactive),119%,-0.555 (inactive),-3.3e-05 (inactive),0.00696 (inactive),-49.1% (inactive),-205% (inactive)
CCOC(=O)Cc1csc(NC(=O)CSc2nnc(C)n2C)n1,585,3.3% (inactive),17.4% (inactive),101%,-8.1% (inactive),108%,-0.448 (inactive),-2.5e-05 (inactive),0.00393 (inactive),-24.8% (inactive),-19.7% (inactive)
COCCn1c(=N)c(C(=O)NCCc2ccccc2)cc2c(=O)n3cccc(C)c3nc21,388,4.3% (inactive),-22.7% (inactive),102%,-75.7% (inactive),117%,-0.0609 (inactive),4.2e-06 (inactive),0.00428 (inactive),9.73% (inactive),35.4% (inactive)
CCCCCCC1/C(=N/O)CCC1C(=O)OC (centres undefined),656,-7.7% (inactive),7.3% (inactive),91.2%,-54.1% (inactive),127%,-0.614 (inactive),-8.9e-06 (inactive),0.00642 (inactive),0.917% (inactive),10.1% (inactive)
